Assay outcomes: PubChem BioAssay, several laboratories
NR2F2 inh: NR2F2 (human) inhibition, primary screen | P24468 | HEK293T NGFI-A luciferase reporter, luminescence | inhibition, % at 8.6 µM | hit rate 0.7% among 370,000 | AID 686940;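 active means inhibition above a per-plate cutoff, mean inhibition of test wells between control levels plus 3 SD, cut at about 38% in these data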;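 further: cells cotransfected with COUP-TFII expression vector driving the NGFI-A reporter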
Target sequence (P24468 whole entry, looked up): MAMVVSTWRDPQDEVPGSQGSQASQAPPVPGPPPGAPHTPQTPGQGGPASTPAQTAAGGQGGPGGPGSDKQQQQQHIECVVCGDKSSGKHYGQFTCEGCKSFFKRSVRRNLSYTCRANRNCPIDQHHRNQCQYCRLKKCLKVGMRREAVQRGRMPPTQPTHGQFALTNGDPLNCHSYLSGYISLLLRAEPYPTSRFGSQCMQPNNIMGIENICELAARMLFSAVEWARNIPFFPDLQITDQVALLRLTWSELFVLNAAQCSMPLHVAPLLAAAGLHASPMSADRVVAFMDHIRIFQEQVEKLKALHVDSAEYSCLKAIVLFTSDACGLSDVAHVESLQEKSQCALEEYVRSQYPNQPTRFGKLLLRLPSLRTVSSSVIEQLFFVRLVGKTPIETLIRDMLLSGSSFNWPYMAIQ
NCOA1 inh: human NCOA1 inhibition. Q15788. HEK293 GAL4-SRC1 luciferase reporter, luminescence. inhibition, % at 3.6 µM. hit rate 0.12% among 360,000;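 active means inhibition above the campaign mean plus 3 SD, with each screening campaign given its own cutoff, cut at about 60% in these data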
Gli-Sufu block: blocks Gli-Sufu signaling in a luciferase reporter; hit rate 0.74% among 340,000; inhibition, % at 5 µM; Sufu-KO-LIGHT fibroblasts, Gli luciferase reporter luminescence;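 active means inhibition above about 55%, limit read from the data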
NR5A2 inv ag: NR5A2 inverse agonism in reporter assay; AID 602396; O00482; HEK293T StAR-luciferase reporter, LRH-1 transfected, 24 h; inhibition, % at 3.6 µM; hit rate 0.13% among 360,000;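 active means inhibition above the mean inhibition of all tested compounds plus 3 SD, cut at about 73% in these data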
NCOA3 inh: inhibitors of human steroid receptor coactivator 3 (SRC3). AID 588352. HEK293 GAL4-SRC3 luciferase reporter, luminescence. hit rate 0.17% among 360,000. inhibition, % at 3.6 µM. Q9Y6Q9;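 active means inhibition above a per-campaign cutoff, the mean of all compounds plus 3 SD, cut at about 60% in these data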;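 further: higher means less SRC3-driven luciferase light from the GAL4 reporter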
NCOA2 inhibitor: human SRC2 (NCOA2) inhibition; Q15596; HEK293 GAL4-SRC2 luciferase reporter, luminescence; hit rate 0.17% among 370,000; inhibition, % at 9 µM;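 active means inhibition above the mean inhibition of all tested compounds plus 3 SD, set per campaign, cut at about 52% in these data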
VP16 Luc counter: inhibits VP16 reporter, flagging COUP-TFII antagonist hits; shares compounds with NR2F2 inh; HEK293 Gal4-VP16 luciferase reporter, luminescence; inhibition, % at 8.5 µM; hit rate 25% among 2,500; in the data active means inhibition above about 13%
COUP-TFII conf: confirmation of human COUP-TFII (NR2F2) inhibitors. HEK293 NGFI-A luciferase reporter, luminescence. shares compounds with NR2F2 inh. inhibition, % at 8.5 µM. hit rate 45% among 2,500;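 active means mean inhibition over three repeats above a set limit taken from the earlier primary screen, cut at about 38% in these data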
Numbers stand for hits; n = inactive; x = not tested or not shown; ! = not confirmed by another sample. Shown are actives, neighbours in structure and some others; about 1.3% of the full set was active somewhere.

SMILES | NR2F2 inh | NCOA1 inh | Gli-Sufu block | NR5A2 inv ag | NCOA3 inh | NCOA2 inhibitor | VP16 Luc counter | COUP-TFII conf
CN(C)c1ccc(/C=C/c2cc[n+](C)c3ccccc23)cc1 | 84 | 68! | 87 | 86 | 67! | n | 23 | 82
COc1ccc(S(=O)(=O)N2Cc3ccccc3-n3nncc3C2)cc1 | n | n | x | n | n | n | x | x
CC1=NNC(=O)C1Br (configuration not stated) | n | n | n | n | n | n | x | x
N#Cc1ccc(NC(=O)CN2CCN(C(=O)c3cccs3)CC2)cc1Cl | n | n | n | n | n | n | x | x
C[C@@H]1CN([C@H](C)CO)C(=O)CCCn2nncc2CO[C@@H]1CN(C)C(=O)Oc1ccccc1 | n | n | x | n | n | n | x | x
CCOC(=O)CCCCCNC(=O)c1c(O)[nH]c(=O)[nH]c1=O | n | n | n | n | n | n | x | x
CC1=CC2OC3CC4OC(=O)C=CC=CC(C(C)O)OCC(O)C(C)CC(=O)OCC2(CC1O)C4(C)C31CO1 (configuration not stated) | 90 | 95 | 90 | 99 | 94 | 71 | 23 | 93
CC12CC[C@H]3[C@@H](CCC4(O)C[C@H](O)CCC34/C=N/NC(=O)c3ccc(O)cc3)C1(O)CCC2C1=CC(=O)OC1 (some centres not stated) | n | n | n | n | n | n | x | x
NC(=S)c1cn(C2OC(CO)C(O)C2O)c2ncnc(N)c12 (configuration not stated) | 68 | 89 | n | 94 | 88 | 71 | 53 | 68
CCC(C)C1NC(=O)C(NC(=O)C(CC(C)C)N(C)C(=O)C2CCCN2C(=O)C(C)O)C(C)OC(=O)C(Cc2ccc(OC)cc2)N(C)C(=O)C2CCCN2C(=O)C(CC(C)C)NC(=O)[C@H](C)C(=O)[C@H](C(C)C)OC(=O)CC1O (some centres not stated) | 91 | 95 | 90 | 97 | 94 | 78 | 21 | 88
CCCCn1c(NS(=O)(=O)c2ccc(C)cc2)c(C(=O)OCC)c2nc3ccccc3nc21 | n | n | n | n | n | n | x | x
Cc1cc(C)c(S(=O)(=O)N2Cc3ccccc3-n3nncc3C2)c(C)c1 | 40 | n | x | n | n | n | n | n
C[C@@H]1CN([C@@H](C)CO)C(=O)CCCn2nncc2CO[C@H]1CN(C)C(=O)Oc1ccc2ccccc2c1 | n | n | x | n | n | n | x | x
COc1ccc(-n2nnnc2C(CCc2ccccc2)N2CCC(n3c(=O)[nH]c4ccccc43)CC2)cc1 (configuration not stated) | 39 | n | x | n | n | n | n | n
CCC(=NCCc1c[nH]c2ccccc12)c1c(O)n(-c2ccc(C)cc2)c(=O)[nH]c1=O | n | n | n | n | n | n | x | x
Cc1ccccc1CN1Cc2cnnn2-c2ccccc2C1C#N (configuration not stated) | 39 | n | n | n | n | n | n | n
C=C1C(=O)O[C@@H]2C[C@@H](C)[C@@H]3C=CC(=O)[C@@]3(C)[C@@H](O)[C@H]12 | 97 | n | 97 | 87 | n | 85 | 84 | 99
COc1ccc(-[n+]2c(-c3ccccc3)cc(-c3ccccc3)cc2-c2ccccc2)cc1 | 57 | x | 83 | x | x | n | 20 | 60
Oc1ccc(-[n+]2c(-c3ccccc3)cc(-c3ccccc3)cc2-c2ccccc2)cc1 | 62 | n | n | n | n | n | n | 51
CC(=O)OC1CC(OC2C(O)CC(OC3C(O)CC(OC4CCC5(C)C(CCC6C5CCC5(C)C(C7=CC(=O)OC7)CCC65O)C4)OC3C)OC2C)OC(C)C1OC1OC(CO)C(O)C(O)C1O (configuration not stated) | 77 | 92 | n | 99 | 89 | 60 | 56 | 78
Cc1ccc2nc(-c3ccc(CN4CCC(n5nnc6ccccc65)CC4)cc3)c(-c3ccccc3)nc2c1 | 45 | x | x | x | x | n | n | n
COP(=O)(OC)OC=C(Cl)Cl | n | x | x | x | x | n | x | x
COC(/C(C)=C/C=C/C(C)=C/c1coc(C)n1)C(C)C1CC(O)C2(C)OC2C=CC(C)C2CC(CC(=O)O2)CC2OC2C(=O)O1 (configuration not stated) | n | n | n | n | n | n | x | x
O=S(=O)(c1cc(Cl)cc(Cl)c1)N1Cc2cc(-c3ccccc3)ccc2-n2nncc2C1 | n | n | x | n | n | n | x | x
CCC(=NCCc1c[nH]c2ccccc12)c1c(O)n(C)c(=O)n(C)c1=O | 47 | n | n | n | n | n | n | n
SMILES | NR2F2 inh | NCOA1 inh | Gli-Sufu block | NR5A2 inv ag | NCOA3 inh | NCOA2 inhibitor | VP16 Luc counter | COUP-TFII conf
COC(=O)N(c1ccccc1)P(=O)(Oc1ccccc1)Oc1ccccc1 | n | n | n | n | n | n | x | x
CCCNC(=O)N1[C@H]2CC[C@@H]1C(C(=O)OC)=C(c1cc3ccccc3o1)C2 | n | n | n | n | n | n | x | x
Cc1cc(C)c2c(ccc3cccc[n+]32)c1 | n | n | n | n | n | n | x | x
CCOC(=O)[C@]12Cc3cc(C)ccc3[C@H]1N(C1CCCCC1)C(=O)c1cc(OC)ccc12 | 52 | x | x | 94 | x | n | 25 | n
O=C(Cc1cc(=O)[nH]c(=O)[nH]1)N1CCN(CCO)CC1 | n | n | n | n | n | n | x | x
Cc1ccccc1C(=O)N1Cc2cnnn2-c2ccccc2C1C#N (configuration not stated) | n | n | n | n | n | n | x | x
O=P1(NCCCl)OCCCN1CCCl (configuration not stated) | n | n | n | n | n | n | x | x
Nc1ncnc2c1ccn2[C@@H]1O[C@H](CO)[C@@H](O)[C@H]1O | 64 | 82 | n | 103 | 89 | 64 | 32 | 51
COc1cccc(-n2c(O)c(C=NCCN3CCNCC3)c(=O)[nH]c2=S)c1 | n | n | n | n | n | n | x | x
C[C@]12CC[C@H](O)CC1=CCC1C2CC[C@]2(C)C(=O)[C@H](Br)CC12 (some centres not stated) | n | n | n | n | n | n | x | x
COC1=CC(=O)OC(CCc2ccc3c(c2)OCO3)C1 (configuration not stated) | n | n | n | n | n | n | x | x
CCCCn1c(NC(=O)c2ccco2)c(C(=O)OCC)c2nc3ccccc3nc21 | 44 | n | n | n | n | n | n | n
CC(=O)OC1C(O)C(C)OC(OC2C(OC(=O)C3CCC4C(C3)OC3(CC(OC(=O)/C=C/c5ccccc5)C(C)CO3)C43CO3)OC(C)C(O)C2OC(C)=O)C1O (configuration not stated) | 91 | 96 | 90 | 99 | 95 | 72 | 23 | 87
